In the supplement of paper PMC7858590:

system: human monocyte-derived macrophages (polarized); test: cell shape (eccentricity) Z-score vs DMSO control; higher = more elongated, M2-like morphology; conditions: 5 µM; 24 h; macrophage state: M1-polarized (IFNg + TNFa), cytokines present during treatment
Experimental: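 Primary-screen hits were rescreened on polarized hMDMs with the differentiating cytokines (IL-4 + IL-13 or IFNg + TNFa) kept in the medium during treatment with compound at 5 uM for 24 h. The eccentricity Z-score vs DMSO wells is averaged over experiments.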

Row | Structure (SMILES) | cell shape (Z-score)
1 | CCn1cc(C(=O)O)c(=O)c2cc3c(cc21)OCO3 | 3.52
2 | C[C@]12CCC(=O)C=C1CC[C@@H]1C2CC[C@]2(C)C(=O)CCC12 (stereo not given in full) | -0.101
3 | COc1cc([C@@H]2c3cc4c(cc3[C@@H](O)[C@H]3COC(=O)[C@H]23)OCO4)cc(OC)c1O | 3.2
4 | COc1cc([C@@H]2c3cc4c(c(O)c3C[C@H]3COC(=O)[C@@H]32)OCO4)cc(OC)c1OC | 3.15
5 | CC(C)=CC1C(C(=O)OCc2coc(Cc3ccccc3)c2)C1(C)C (stereo not given) | 8.88
6 | CCC(=O)CCCCC[C@@H]1NC(=O)[C@H]2CCCCN2C(=O)[C@H]([C@@H](C)CC)NC(=O)[C@H](Cc2cn(OC)c3ccccc23)NC1=O | 4.88
7 | Cc1sc2c(c1C)C(c1ccc(Cl)cc1)=N[C@@H](CC(=O)OC(C)(C)C)c1nnc(C)n1-2 | -7.72
8 | CCC1(CC)C(=O)NC(=O)NC1=O | -5.4
9 | Clc1ccc(C2=CCCC3CCC2N3)cn1 (stereo not given) | 9.06
10 | C=C(C)[C@@H]1[C@H]2OC(=O)[C@@H]1[C@]1(O)C[C@H]3O[C@]34C(=O)O[C@H]2[C@]14C | 0.251
11 | COc1cc([C@@H]2c3cc4c(cc3[C@H](OC(C)=O)[C@H]3COC(=O)[C@H]23)OCO4)cc(OC)c1OC | 7.24
12 | c1cc2c(c(N3CCNCC3)c1)OCCO2 | -7.3
13 | CCN1C[C@]2(COC)CC[C@H](OC)[C@]34C1[C@H]([C@H](OC)[C@H]23)[C@@]1(OC(C)=O)C[C@H](OC)[C@]2(O)C[C@@H]4[C@@H]1[C@H]2OC(=O)c1ccc(OC)cc1 | -6.97
14 | CC(C)[C@]12O[C@H]1[C@@H]1O[C@]13[C@]1(O[C@H]1C[C@H]1C4=C(CC[C@@]13C)C(=O)OC4)[C@@H]2O | 5.54
15 | C[C@]12CC[C@@H](O)C[C@@H]1CC[C@@H]1[C@@H]2CC[C@]2(C)[C@@H](C(=O)CO)CC[C@@H]12 | 3.05
16 | COc1ccc2c3c([nH]c2c1)[C@H](CC(C)C)N1C(=O)[C@H](CCC(=O)OC(C)(C)C)NC(=O)[C@@H]1C3 | 6.14
17 | O=C(O)c1nn(Cc2ccc(Cl)cc2Cl)c2ccccc12 | 4.43
18 | Clc1ccc(C(OCCN2CCCCC2)c2ccccc2)cc1 (stereo not given) | -5.91
19 | CN1[C@@H]2CC[C@H]1C[C@@H](OC(c1ccccc1)c1ccccc1N)C2 (stereo not given in full) | -3.5
20 | CCOC(=O)c1ncn2c1C1CCCN1C(=O)c1cc(OC)ccc1-2 (stereo not given) | 1.88
21 | CC[C@@H]1/C=C/C=C/C[C@H](C)[C@H](O)[C@](C)(O)C(=O)[C@H](C)[C@@H](O)[C@H](C)C(=O)[C@H](C)[C@@H](O)[C@H](C)/C=C/C(=O)O[C@H]2[C@@H](C)[C@@H](CC1)O[C@@]1(CC[C@@H](C)[C@@H](C[C@H](C)O)O1)[C@@H]2C | -9.34
22 | COc1cc2ccc(=O)oc2c2ccoc12 | 8.59
23 | CN(C)C(=S)SSC(=S)N(C)C | -4.6
24 | CCNC(=O)C[C@@H]1N=C(c2ccc(Cl)cc2)c2cc(OC)ccc2-n2c(C)nnc21 | -4.48
25 | O=C1/C(=C/c2ccccc2)C[C@@]2(O)[C@H]3Cc4ccc(O)c5c4[C@@]2(CCN3CC2CC2)[C@H]1O5 | -6.15
26 | CCCN(CCC)C1CCc2cccc(O)c2C1 (stereo not given) | -3.43

same assay, conditions: 5 µM; 24 h; macrophage state: M2-polarized (IL-4 + IL-13), cytokines present during treatment

Row | Structure (SMILES) | cell shape (Z-score)
27 | COc1ccc2c(c1)[nH]c1c(C)nccc12 | -11
28 | CC(=O)O[C@@H]1CC2C(C)(C)C(=O)C=C[C@]2(C)C2CC[C@]3(C)C(=CC(=O)O[C@H]3c3ccoc3)[C@@]21C (stereo not given in full) | -9.39
29 | Fc1ccc(C(OCCN2CCN(C/C=C/c3ccccc3)CC2)c2ccc(F)cc2)cc1 | -8.38
30 | O=c1[nH]c2ccccc2n1C1CCN(CCCC(c2ccc(F)cc2)c2ccc(F)cc2)CC1 | -5.52
31 | CCN1C[C@]2(C)CC[C@H](O)[C@@]34C2[C@H](OC)C([C@@H]13)[C@@]1(O)C[C@H](OC)[C@H]2C[C@@H]4[C@@H]1[C@H]2O | -1.79
32 | CC(=O)O[C@H]1CC[C@@]2(C)[C@H](CC[C@@H]3[C@@H]2CC[C@]2(C)[C@@H](C4=CC(=O)OC4)[C@@H](OC(C)=O)C[C@]32O)C1 | -23.5
33 | CC(C)=CCC[C@]1(C)C=Cc2c(O)c3c(c(CC=C(C)C)c2O1)O[C@]12C(=C[C@@H]4C[C@H]1C(C)(C)O[C@@]2(C/C=C(/C)C(=O)O)C4=O)C3=O | -10
34 | C[C@H]1O[C@@H](O[C@H]2CC[C@]3(CO)C4CC[C@]5(C)[C@@H](C6=CC(=O)OC6)CC[C@]5(O)[C@@H]4CC[C@H]3C2)[C@H](O)[C@H](O)[C@@H]1O[C@@H]1O[C@H](CO)[C@@H](O)[C@H](O)[C@H]1O (stereo not given in full) | -17.5
35 | c1ccc2c(c1)[I+]c1ccccc1-2 | -19
36 | C(=C\c1ccccc1)/CN1CCN(CCOC(c2ccccc2)c2ccccc2)CC1 | 3.27
37 | C=C1[C@@H](C)[C@H]2[C@H](Cc3ccccc3)NC(=O)[C@]23OC(=O)/C=C/[C@H](O)CCC[C@@H](C)C/C=C/[C@H]3[C@@H]1O | -29.4
38 | CN1C(=O)COc2c(C(=O)NC3CN4CCC3CC4)cc(Cl)cc21 (stereo not given) | -3.99
39 | COc1cc(Br)c(OC)c2c1C(CN)C2 (stereo not given) | 7.42
40 | CC(=O)O[C@H]1C(=O)[C@@]2(C)[C@H]([C@H](OC(=O)c3ccccc3)[C@]3(O)C[C@H](O)C(C)=C1C3(C)C)[C@]1(OC(C)=O)CO[C@@H]1C[C@@H]2O | -9.61
